# Test results as given in PubChem BioAssay AID1259415 (National Center for Advancing Translational Sciences (NCATS), 2018).
# In all, about 410,000 compounds went through this assay and about 18,000 (4.4%) were called active. Not shown: some 7% with an inconclusive outcome. The sample holds actives, similar compounds and a random draw of the others, so the mix is not that of the screen. No stated cut-off is given here; in the data, active means activity change below about -60%; inconclusive means no clear call, values can overlap the other calls; inactive means above about -39%.
# Assay: qHTS Assay for inhibitors of the human cytomegalovirus (HCMV)
# Conditions: HFF cells, HCMV-luciferase reporter, 72 h; at 57.5 µM; active compounds read low
# From the text: NCGC Assay Overview: Infection with human cytomegalovirus (HCMV) continues to pose significant threats for pregnant women and immunocompromised hosts. HCMV causes serious morbidity and mortality in transplant recipients, and congenital HCMV is the leading infectious cause of mental retardation and deafness in children. In the 1990s, the annual costs associated with the disease burden of congenital CMV were estimated at around $2 billion. A HCMV vaccine is not available yet and HCMV therapies result in intolerable side effects and emergence of drug resistant viruses. […] Towards this goal we have developed and characterized a luciferase HCMV reporter that was initially used in 96 well plates and then optimized to 1536-well plates for utilization in screening of the MLSMR collection, the NGCG diversity collection and the NCGC Pharmaceutical Collection of approved and investigational drugs.
# NCGC Assay Protocol Summary:
# This is a cell-based assay for HCMV inhibition in HFFs cells. The screening used 2 compound doses and the HCMV-luciferase at MOI of 1 PFU/cell. Cells were treated and infected with HCMV. At 72 h post infection cell lysates were collected and luciferase activity was determined using the Glomax-Multi + Detection System (Promega, Madison, WI). Data were normalized to the controls for basal activity (buffer only) and known HCMV inhibitors Salinmoycin.
# 1536-well assay protocol for the assay:
# (1) Add 3 ul CMV/HFF cell culture. 1000 cells/well in DMEM nirmal media.
# (2) Incubate 16 hr at 37C.
# (3) Add 23 nl control compound, 10uM of Salinomycin.
# (4) Add 23 nl compounds in DMSO solution.
# (5) Add 3 ul CMV suspension. Final 1 puf/ul, Virus stock 2000pfu/ul
# (6) Incubate 72 hrs at 37C.
# (7) Add 4 ul OneGlo Luc Reagent.
# (8) Incubate 5 min at room temperature.
# On the % scale 0 is the no-effect control and ±100 the full control effect.
row,Compound,"activity change, negative = inhibition"
1,COc1cc(/C=C(\C#N)C(=O)Nc2ccc3ccccc3c2)c([N+](=O)[O-])cc1OC,16.2% (inactive)
2,CCOc1cc2[nH]c(=S)n(Cc3ccc(C(=O)N4CCN(C)CC4)cc3)c(=O)c2cc1OCC,-95.9% (active)
3,COc1ccc2c(CC(=O)N3CCc4cc(OC)c(OC)cc4C3)coc2c1,-13.1% (inactive)
4,CCOC(=O)c1c(S(=O)(=O)N2CCCC(C(=O)NCc3ccc(F)cc3)C2)c(C)n(CC)c1C (configuration not stated),-1.02% (inactive)
5,Cc1cccc2cc(CN(Cc3nnnn3Cc3ccccc3)C3CCCC3)c(=O)[nH]c12,-5.56% (inactive)
6,O=C(CS(=O)(=O)c1cccc2nsnc12)N1CCN(c2cccc(Cl)c2)CC1,-13.3% (inactive)
7,Cc1ccccc1C(=O)Nc1sc2c(c1C(=O)N1CCC(C)CC1)CCCC2,-11.9% (inactive)
8,CC1CCCCN1S(=O)(=O)c1ccc(F)c(C(=O)Nc2ccccc2C(F)(F)F)c1 (configuration not stated),11% (inactive)
9,COc1ccc(NC(=O)CCCN2C(=O)CCn3nc(-c4cn(C)c5ccccc45)cc32)cc1OC,-28.9% (inactive)
10,Cc1cc(C)cc(NC(=O)CCN2C(=O)c3ccccc3C2=O)c1,-12.5% (inactive)
11,Cc1ccc(S(=O)(=O)N(CC(=O)NCc2ccco2)c2ccccc2C)cc1,-14.7% (inactive)
12,O=C(NNc1ccccc1Cl)C(O)(c1cccc(C(F)(F)F)c1)c1cccc(C(F)(F)F)c1,-100% (active)
13,COc1cccc(C(=O)NCc2ccc3c(c2)CCN3C(=O)c2ccncc2)c1,8.47% (inactive)
14,COC(=O)c1ccc2c(c1)S(=O)(=O)NC2C (configuration not stated),24.6% (inactive)
15,Cc1ccc(C(O)c2nnc(Nc3cccc(Oc4ccccc4)c3)s2)cc1 (configuration not stated),-5.85% (inactive)
16,COc1ccc(S(=O)(=O)Nc2cccnc2)c(Cl)c1Cl,-8.35% (inactive)
17,C[C@@H]1CN([C@H](C)CO)C(=O)CCCn2cc(nn2)CO[C@H]1CN(C)C(=O)Nc1ccc(N2CCCCC2)cc1,5.98% (inactive)
18,CNP1(NC)=Nc2nn(-c3ccccc3)c(N)c2C(c2ccccc2)=N1,43.5% (inactive)
19,O=C(/C=C\c1ccc2c(c1)OCO2)NC1(C(=O)Nc2ccc3c(c2)OCCO3)CCCCC1,-87.5% (active)
20,CCCCN(C(=O)C1=NN(c2cc(C)ccc2C)C(=O)CC1)c1c(N)n(CCC)c(=O)[nH]c1=O,8.37% (inactive)
21,Cc1cccc(OCCSc2nc3ccccc3n2CC(=O)N2CCCCC2)c1C,0.117% (inactive)
22,CCC(C)(C)NC(=O)CN(Cc1cccs1)C(=O)CNS(=O)(=O)c1ccc(F)cc1,-8.36% (inactive)
23,COc1ccc(CNc2nc(-c3ccc(Cl)cc3)cc(C(F)(F)F)n2)cc1,-7.09% (inactive)

row,Compound,"activity change, negative = inhibition"
1,CC(c1ccccc1)n1c(NCCCn2ccnc2)nc2c1c(=O)[nH]c(=O)n2C (configuration not stated),97.4% (inactive)
2,Cc1ccc(OCC(=O)Nc2cccc3c2CCCC3)cc1C,-12.3% (inactive)
3,Cc1c(NC(=O)C(C)(C)C)cccc1-c1nc2ccccc2s1,39.5% (inactive)
4,CCC(C)c1ccc2oc(-c3ccc(NC(=O)c4cc5ccccc5o4)cc3)nc2c1 (configuration not stated),-17.9% (inactive)
5,COc1cc(Cl)ccc1Nc1ncc(C(=O)N2CCN(c3ccccc3OC)CC2)c2ccccc12,9.53% (inactive)
6,CC1(C)CC(N2CCN(C(c3ccccc3)c3ccccc3)CC2)=CC(=[N+]2CCCCC2)C1,-98.5% (active)
7,CCC(=O)Nc1nc2ccccc2n1Cc1ccccc1C,-81.6% (active)
8,CCc1nnc(SCc2c(F)cccc2Cl)c2cc3sccc3n12,-67.2% (active)
9,COc1cc2c(cc1OC)C(C(=O)NCc1ccco1)C1c3ccccc3CCN1C2=O (configuration not stated),3.83% (inactive)
10,C=C(C)CSc1nnc(-c2ccc(C)cc2)n1N,-8.53% (inactive)
11,O=C(Cn1nnc(-c2ccccc2)n1)NC(=O)NC1CCCC1,11.9% (inactive)
12,COc1cccc(NC(=O)c2ccccc2N(Cc2ccccc2)S(C)(=O)=O)c1,-6.12% (inactive)
13,COc1cccc2c1C(=O)c1c(O)c3c(c(O)c1C2=O)CC(O)(C(C)=NNC(=O)c1ccc(Cl)c(Cl)c1)CC3OC1CC(N)C(O)C(C)O1 (configuration not stated),-99% (active)
14,COc1ccc(NC(=O)CN(C)C(=O)c2cc(C3CC3)nn2-c2ccccc2)cc1,-100% (active)
15,O=C(Nc1cccc(C(=O)O)c1)/C(=C\c1ccccc1)NC(=O)c1ccc(Br)o1,23.2% (inactive)
16,CCOC(=O)C1CCN(c2ncnc3c2c(-c2ccccc2)cn3-c2cccc(C)c2)CC1,-35.2% (inactive)
17,COc1ccc(-c2n[nH]c3c2CN(C(=O)c2ccc(F)cc2)CC3)cc1,0% (inactive)
18,CN(C)CCCNC(=S)N1CCN(c2nc(-c3ccccc3)cs2)CC1,-3.01% (inactive)
19,COc1cccc(CNC(=O)Cn2ncn3c(cc4ccccc43)c2=O)c1,44.2% (inactive)
20,O=C(c1ccc(CN2CCOCC2)cc1)N1CCN(c2ccccc2F)CC1,16.2% (inactive)
21,Cc1ccc(-c2noc(-c3nnn(-c4cccc(C(F)(F)F)c4)c3N)n2)cc1,15.9% (inactive)
22,CC(=O)N1c2ccccc2CC1C(=O)N1CCN(c2ccc(F)cc2)CC1 (configuration not stated),16.1% (inactive)
23,CCN1CCN(Cc2nc3c(c(=O)n(C)c(=O)n3C)n2CC(=O)c2ccccc2)CC1,-5.14% (inactive)

row,Compound,"activity change, negative = inhibition"
1,CC1=C(C)CC(C(=O)NNC(=O)c2csc3c2CCC(C(C)(C)C)C3)C(C(=O)O)C1 (configuration not stated),35% (inactive)
2,COc1cccc(-c2cc3nc(NCc4ccccc4OC)n(C)c(=O)c3s2)c1,-13.2% (inactive)
3,Cc1cccc(-n2c(C)cc(/C=N\NC(=O)c3cccs3)c2C)c1,-61.8% (active)
4,O=C(Nc1ccc2ccccc2c1)/C(=C/c1cccc(Br)c1)NC(=O)c1ccco1,-64.4% (active)
5,CCN(CC)c1ccc(C(=O)NNC(=O)CCc2nc3ccccc3c(=O)[nH]2)cc1,-64.9% (active)
6,COc1ccccc1-c1nnc(SCC(N)=O)o1,64.6% (inactive)
7,CC1=C(c2ccc(C)cc2)S(=O)(=O)NC1=NCCCN1CCN(c2cc(C)ccc2C)CC1,-96.1% (active)
8,CC1CCN(Cc2nc3c(c(=O)n(C)c(=O)n3C)n2CCc2ccccc2)CC1,-62.3% (active)
9,O=C(CSc1nnc(Cn2cnc3ccccc32)o1)c1ccccc1,-35.1% (inactive)
10,Cc1ccc(CNC(=O)CSc2c3c(nc4cc(Cl)ccc24)CCCC3)cc1,-19.8% (inactive)
11,CCOc1ccc(NS(=O)(=O)c2ccc(N)cc2)nn1,-10.2% (inactive)
12,COC(=O)c1c(NC(=O)CN2CCN(S(=O)(=O)c3ccccc3[N+](=O)[O-])CC2)sc2c1CCC(C)C2 (configuration not stated),-60.3% (active)
13,O=C(C1CC(=O)N(c2ccc(Br)cc2)C1)N1CCCC1 (configuration not stated),-23.4% (inactive)
14,CC1=C(c2ccc(C)c(C)c2)S(=O)(=O)NC1=NCc1ccccc1Cl,-23% (inactive)
15,CC1CCN(C(=O)c2cccc(S(=O)(=O)N3CCCc4ccccc43)c2)CC1,-31.3% (inactive)
16,CC(=O)c1ccc(NC(=O)CSc2nnc(NC(=O)Nc3ccccc3)s2)cc1,103% (inactive)
17,C=C(C)CSc1nc(N)c2c3c(sc2n1)CCC3,31.9% (inactive)
18,CCc1cc2c(-c3ccccc3)cc(=O)oc2c2c1OCN(Cc1ccc(C)cc1)C2,0.791% (inactive)
19,Cc1c(-c2cccc(NC(=O)C(C)(C)C)c2)nc2ncccn12,-37.8% (inactive)
20,CN(C(=O)CCNC(=O)Cn1ccc2ccccc2c1=O)c1ccc(Br)cc1,9.17% (inactive)
21,O=C(NNc1cc(Cl)cc(Cl)c1)c1c(F)cccc1Cl,-68.5% (active)
22,COc1ccc(N2CCN(C(=O)CCSCc3ccccc3F)CC2)cc1,-16.4% (inactive)
23,CCOc1cccc(CC(=O)N2CCc3c([nH]c4ccccc34)C2c2ccc(F)cc2)c1OCC (configuration not stated),-33.4% (inactive)

row,Compound,"activity change, negative = inhibition"
1,CSc1ccc(C2c3c(oc4ccccc4c3=O)C(=O)N2CCCN2CCOCC2)cc1 (configuration not stated),7.95% (inactive)
2,O=S(=O)(c1ccc(Br)cc1)c1nnn2c1nc(N1CCOCC1)c1sccc12,18.7% (inactive)
3,Cc1ccc(-c2nn3c(=O)cc(CN4CCN(C(=O)Nc5cccc(C(F)(F)F)c5)CC4)nc3s2)cc1,10.5% (inactive)
4,COc1ccc(-c2noc(CCC(=O)N3CCN(c4cccc(C)c4)CC3)n2)cc1,1.95% (inactive)
5,O=C(CN1CCN(S(=O)(=O)c2ccc3ccccc3c2)CC1)NC(=O)NC1CCCCC1,-4.61% (inactive)
6,CC(=O)N1CCc2cc(S(=O)(=O)Nc3ccccc3N3CCN(C)CC3)ccc21,-37.8% (inactive)
7,CCOC(=O)c1c(C)[nH]c(CCC(=O)NCCCN2CCN(c3cccc(Cl)c3)CC2)c1C,-37.8% (inactive)
8,COC(=O)c1ccc(Nc2ncnc3sccc23)cc1,-62.4% (active)
9,COC(=O)c1ccc(OC)c(Cn2c(=O)n(Cc3ccccc3)c(=O)c3c2c2cc(OC)ccc2n3C)c1,7.51% (inactive)
10,CN(Cc1cccc2ncccc12)C(=O)CC1C(=O)NCCN1Cc1ccc(F)cc1 (configuration not stated),-30.9% (inactive)
11,Cc1ccc(S(=O)(=O)N2CCN(Cc3cccc(C)c3O)CC2)cc1,-3.34% (inactive)
12,CC(Oc1ccc(Br)cc1)C(=O)NC1CCCCCC1 (configuration not stated),25.7% (inactive)
13,O=C(COc1ccc(Br)cc1)OCC(=O)c1ccc[nH]1,42.3% (inactive)
14,Cc1ccc(-c2cc(C(F)(F)F)c(C#N)c(SCC(=O)Nc3ccccc3)n2)cc1,1.85% (inactive)
15,CC(=O)Nc1cc(-c2ccc(N3CCN(C)CC3)cc2)cn2c(-c3ccc(F)cc3)cnc12,-75.2% (active)
16,C/C(=N\NC(=O)Cc1ccccc1[N+](=O)[O-])c1cccnc1,44.6% (inactive)
17,COc1ccccc1NC(=O)c1cc(C2CC2)nc2c1c(C)nn2-c1ccc(C)cc1,16.5% (inactive)
18,COc1ccc(N2CCN(S(=O)(=O)c3ccc(-c4coc(C)n4)cc3)CC2)cc1,-11.2% (inactive)
19,Cc1ccc(OCc2n[nH]c(=S)n2-c2ccccc2)cc1,-60.4% (active)
20,COc1ccccc1NC(=O)CSc1nnc(CNC(=O)c2ccccc2F)o1,-5.51% (inactive)
21,O=C(c1ccc(Cl)cc1)c1ccc(OCC(O)CN2CCCCC2)cc1 (configuration not stated),-63.1% (active)
22,Cn1c(=O)c2c(nc(NCc3ccccc3)n2CC(N)=O)n(C)c1=O,-13.4% (inactive)
23,COc1ccc(CCC(=O)NCc2ccc3c(c2)CCN3C(=O)c2ccc(F)cc2)cc1,15.1% (inactive)
